In PubChem BioAssay (NCI) one finds growth data, which are given here for 13 compounds.

Some test systems named below: RPMI-8226 leukemia; OVCAR-8 ovarian; OVCAR-5 ovarian; OVCAR-4 ovarian; IGROV1 ovarian; OVCAR-3 ovarian; HS 578T breast; NCI/ADR-RES ovarian; SK-OV-3 ovarian.
Assay in all cases: NCI-60 one-dose screen, 48 h (100 = growth as untreated, 0 = no growth, -100 = all killed)
Conditions in all cases: 10 µM unless noted

Each structure is given as a SMILES string. This is part of a sample that, as a whole, favours compounds with a hit. Of some 83,000 tested, about 20% had one in any assay.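 Cells were grown in 96-well plates and exposed to the test compound at a single concentration for 48 hours; results are reported as percent growth, with values below 10 considered active.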 Unmarked numbers belong to inactive results. Calls of active or inactive are those of the source.

`Cc1nc2ccc(Cl)cn2c1-c1nnc(SCc2ccc([N+](=O)[O-])cc2)o1`: the growth in the experiment on RPMI-8226 leukemia is 81.9%; in the experiment with OVCAR-8 ovarian, 36.8%; in the experiment on OVCAR-5 ovarian, 83.7%; in the experiment on OVCAR-4 ovarian, 32.5%; in the experiment with IGROV1 ovarian, 62.3%; in the experiment on OVCAR-3 ovarian, 66.8%. The growth was 45.6% in the experiment with HS 578T breast and 36.1% in the experiment with NCI/ADR-RES ovarian.
Turning to `O=C1C=CC(=O)N1c1cccc(Cl)c1`, the growth was 95.6% with RPMI-8226 leukemia; 107% in the experiment on OVCAR-8 ovarian; 111% with OVCAR-5 ovarian; 108% in the experiment on SK-OV-3 ovarian; 117% in the experiment on IGROV1 ovarian; 90.1% with OVCAR-3 ovarian. Also, the growth is 113% with HS 578T breast and 98.3% in the experiment with NCI/ADR-RES ovarian.
Turning to `O=C(c1nnc(Nc2ccccc2Br)o1)c1c[nH]c2ccccc12`, the growth in the experiment with RPMI-8226 leukemia is 93.6%; in the experiment on OVCAR-8 ovarian, 94.9%; in the experiment on OVCAR-5 ovarian, 99.6%; in the experiment with OVCAR-4 ovarian it was 106%; with IGROV1 ovarian, 72.6%; in the experiment on OVCAR-3 ovarian, 97.2%. For the same compound, the growth in the experiment with HS 578T breast is 104%; in the experiment on NCI/ADR-RES ovarian it was 102%.
Consider `COc1cc(C2C3=C(COC3=O)N(CCO)c3cc4c(cc32)CCC4)cc(OC)c1OC` (stereo unspecified), for which the growth in the experiment with RPMI-8226 leukemia is 17.9%; in the experiment on OVCAR-8 ovarian, 31.5%; in the experiment with OVCAR-5 ovarian, 8% (active); with OVCAR-4 ovarian, 23.3%; in the experiment on SK-OV-3 ovarian, -32.1% (active); in the experiment on IGROV1 ovarian, 8.46% (active). The growth is 14.5% with HS 578T breast and -74.5% (active) with NCI/ADR-RES ovarian.
For `Oc1ccc(C(c2ccc(O)cc2)c2ccc(Br)cn2)cc1`, the growth with RPMI-8226 leukemia is 119%; in the experiment on OVCAR-8 ovarian, 2.17% (active); in the experiment with OVCAR-4 ovarian it was -38.1% (active); in the experiment on SK-OV-3 ovarian, 65.4%; with IGROV1 ovarian it was 11.8%; in the experiment on OVCAR-3 ovarian, -37.4% (active). The growth with HS 578T breast was -35.6% (active); in the experiment on NCI/ADR-RES ovarian, -38.7% (active).
`COc1cc(/C=C\c2cc(OC)c(OC)c(OC)c2)cc(NC(=O)/C=C/c2cc(OC)c(OC)c(OC)c2)c1OC`: the growth was 45% in the experiment on RPMI-8226 leukemia; 77.3% in the experiment on OVCAR-5 ovarian; 61% in the experiment on OVCAR-4 ovarian; 50.8% with SK-OV-3 ovarian; 52.8% in the experiment on IGROV1 ovarian; 51.1% with OVCAR-3 ovarian. In addition, the growth was 68.6% in the experiment on HS 578T breast and 17.8% with NCI/ADR-RES ovarian.
Take `C=C(C)[C@@H]1CC[C@]2(C(=O)N[C@@H](Cc3ccccc3)C(=O)OC)CC[C@]3(C)[C@H](CC[C@@H]4[C@@]5(C)CCC(=O)C(C)(C)[C@@H]5CC[C@]43C)[C@@H]12`: the growth is 85.2% in the experiment on RPMI-8226 leukemia; 100% in the experiment on OVCAR-8 ovarian; 73.5% with OVCAR-4 ovarian; 88.7% with IGROV1 ovarian; 72.7% in the experiment with OVCAR-3 ovarian; 96.4% with HS 578T breast. In the experiment with NCI/ADR-RES ovarian, the growth is 99.1%.
`O=C1Nc2cc(-c3ccc(NC(=O)c4ccccc4)cc3)ccc2/C1=C/c1ccc[nH]1`: the growth with RPMI-8226 leukemia was 101%; with OVCAR-8 ovarian it was 101%; in the experiment on OVCAR-5 ovarian, 110%; with OVCAR-4 ovarian it was 70%; with IGROV1 ovarian it was 95.3%; in the experiment with OVCAR-3 ovarian, 93.9%. Besides, the figures for the growth with HS 578T breast and in the experiment on NCI/ADR-RES ovarian were 115% and 90.1%, respectively.
As for `CSc1nc2sc3cccc(Cl)c3n2c(=N)c1C#N`, the growth in the experiment with RPMI-8226 leukemia was 90.7%; in the experiment with OVCAR-8 ovarian, 99.3%; with OVCAR-5 ovarian it was 119%; in the experiment with IGROV1 ovarian it was 93.4%; in the experiment with HS 578T breast it was 98.2%; with NCI/ADR-RES ovarian, 103%.
Regarding `C[C@H]1[C@H](C)CC[C@]2(C(=O)Nc3ccc4ncccc4c3)CC[C@]3(C)C(=CC[C@@H]4[C@@]5(C)CCCNC(C)(C)[C@@H]5CC[C@]43C)[C@H]12`, the growth is -42.3% (active) in the experiment with RPMI-8226 leukemia; -80.5% (active) in the experiment with OVCAR-8 ovarian; 27.8% with OVCAR-4 ovarian; 103% in the experiment with SK-OV-3 ovarian; -73.3% (active) with IGROV1 ovarian; -45.1% (active) in the experiment on OVCAR-3 ovarian. Further, the growth in the experiment on HS 578T breast is -53.3% (active); in the experiment on NCI/ADR-RES ovarian it was -48.6% (active).
Turning to `CCN1Cc2nc3sc(C)c(C)c3c(=O)n2C=C1C`, the growth in the experiment on OVCAR-8 ovarian was 38.1%; in the experiment with OVCAR-5 ovarian, 85.9%; in the experiment on OVCAR-4 ovarian it was 42.3%; with SK-OV-3 ovarian, 115%; in the experiment on IGROV1 ovarian, 30.1%; with OVCAR-3 ovarian it was 46%. The growth is 43.2% in the experiment on HS 578T breast and 30.9% with NCI/ADR-RES ovarian.
Turning to `Cc1ccc(-c2nc3ccccn3c2/C=C2/C(=O)Nc3cc(Cl)ccc32)cc1`, the growth in the experiment on RPMI-8226 leukemia is 93.6%; in the experiment on OVCAR-5 ovarian it was 101%; in the experiment on OVCAR-4 ovarian, 74.7%; in the experiment on SK-OV-3 ovarian it was 94.4%; with IGROV1 ovarian, 81.3%; in the experiment with OVCAR-3 ovarian, 93.7%. Moreover, the growth in the experiment on HS 578T breast is 101%; in the experiment on NCI/ADR-RES ovarian, 27%.
For the compound `N#CC(C(=O)/C(=N/NC(=O)c1ccccc1O)C(C#N)c1ccccc1)c1ccccc1` (stereo unspecified), the growth was 52.3% in the experiment with OVCAR-8 ovarian; 91.2% in the experiment with OVCAR-5 ovarian; 58.8% with OVCAR-4 ovarian; 45.9% in the experiment on SK-OV-3 ovarian; 37.7% in the experiment on IGROV1 ovarian; 68.7% with OVCAR-3 ovarian. Also, the growth in the experiment on HS 578T breast was 24.1%; in the experiment on NCI/ADR-RES ovarian, 44.5%.
